Laboratory results taken from PubChem BioAssay AID1566 (Sanford-Burnham Center for Chemical Genomics, 2009).
Out of some 290,000 compounds screened, about 1,800 (0.62%) were called active. Cut-off read from the data, not from the text of the source: active = inhibition above about 50%; inactive = the rest. The entries come from a sample that favours actives as a whole.

Experiment: inhibition of NOD2-driven NF-kB reporter – cell-based, luminescence, uHTS, HEK293 (AID 1566)
Conditions: HEK293 NOD2/NF-kB luciferase reporter, at 4 µM, stronger effect = higher value

Row | Structure (SMILES) | inhibition
1 | COc1cc(CC(=O)Nc2nc(-c3ccc(F)c(F)c3)cs2)cc(OC)c1OC | 58.7% (active)
2 | COc1ccc(S(=O)(=O)N(C)C(C)CCc2ccco2)cc1 (stereo not drawn) | -3.3% (inactive)
3 | CS(=O)(=O)N(CC(=O)NCCSCc1ccccc1Cl)c1ccc(F)cc1 | 3% (inactive)
4 | C(=N\N(c1ccccc1)c1ccccc1)/c1ccc(N2CCOCC2)s1 | 11.6% (inactive)
5 | CC1CC(C)CN(c2ncnc3c2cnn3-c2ccc(Cl)cc2)C1 (stereo not drawn) | 27.7% (inactive)
6 | COc1ccc(-c2csc(/C(C#N)=C\c3ccc(OC)c([N+](=O)[O-])c3)n2)cc1 | 25.7% (inactive)
7 | CC(C)CN1CCNC(=O)C1CC(=O)NCCCN1CCCc2ccccc21 (stereo not drawn) | 3% (inactive)
8 | S=C(NCc1ccccc1)Nc1cccc2cnccc12 | 52.6% (active)
9 | Cc1ccc(C(=O)N/C(=C\c2ccc(-c3ccccc3[N+](=O)[O-])o2)C(=O)NCCCN(C)C)cc1 | 49.4% (inactive)
10 | CCOC(=O)c1cccc(NC(=O)COC)c1 | 4.6% (inactive)
11 | Cc1oc(-c2ccc(Cl)cc2)nc1CN1CCCN(C(=O)c2ccco2)CC1 | 18.6% (inactive)
12 | OC1(c2cccnc2)CCN(Cc2nnnn2C2CCCCC2)CC1 | 19.2% (inactive)
13 | CCOC(=O)c1ccc(N2C(=O)C(CC(N)=O)N(NC(=O)c3cccc(F)c3)C2=S)cc1 (stereo not drawn) | 4.2% (inactive)
14 | Fc1ccc(NC(=S)Nc2cc(Cl)ccc2Cl)cc1 | -16.8% (inactive)
15 | O=C(Nc1ccc(C(=O)OC2CCCCC2)cc1)c1ccncc1 | 61.2% (active)
16 | Cc1nn(-c2ccccc2Cl)c(Cl)c1/C=N/Nc1nc2ccccc2s1 | 78.1% (active)
17 | C(C#CCCCCCCCCC[n+]1ccccc1)#CCCCCCCCCC[n+]1ccccc1 | 68% (active)
18 | COC(=O)c1c(NC(=O)c2ccc(OC(C)C)cc2)sc2c1CC(C)(C)NC2(C)C | 7.3% (inactive)
19 | CNc1nnc(-c2cc3ccccc3oc2=O)s1 | -76.8% (inactive)
20 | Cc1cccnc1NC(=O)c1cccc(S(=O)(=O)N2CCCc3ccccc32)c1 | 0.8% (inactive)
21 | Cc1nn(-c2nc3ccccc3[nH]2)c(=O)c2ccccc12 | 87.2% (active)

Row | Structure (SMILES) | inhibition
22 | CCCCCc1nc2sc3c(c2c(=O)n1NC(=O)c1ccc([N+](=O)[O-])cc1)CC(C)(C)OC3 | 5.3% (inactive)
23 | CCOc1ccc(N=C2SC(C(=O)Nc3ccccc3C#N)C(N)=C2C(=O)Nc2ccc(Cl)cc2)cc1 (stereo not drawn) | 13.4% (inactive)
24 | Cc1nc2scc(C)n2c(=O)c1S(=O)(=O)NC(C)c1ccccc1 (stereo not drawn) | 20.2% (inactive)
25 | Cc1cc(Cl)ccc1OCC(=O)Nc1ccncc1 | 39.3% (inactive)
26 | C=CCc1cccc2cc(C(=O)Nc3ccccc3C(=O)O)c(=O)oc12 | 62.4% (active)
27 | C(=N\Nc1nc2ccccc2[nH]1)/c1ccc2c(c1)OCCO2 | -126% (inactive)
28 | O=C(CSc1nc2ccccc2c(=O)[nH]1)Nc1cccc([N+](=O)[O-])c1 | 19.4% (inactive)
29 | COCCN1CN=C(NS(=O)(=O)c2ccc(C)cc2)NC1 | 6.3% (inactive)
30 | COc1ccc(C)cc1NC(=O)CC(O)(C(F)(F)F)C(F)(F)F | 1.2% (inactive)
31 | O=C(COc1ccc(Cl)cc1)NNC(=S)NCc1ccccc1 | -20.7% (inactive)
32 | c1ccc(-n2ncc3c(N4CCCCC4)ncnc32)cc1 | -32.5% (inactive)
33 | COc1ccc(NC(=O)CSc2ccc(-c3sc(C)nc3C)nn2)cc1 | 4.8% (inactive)
34 | CCN1C(=O)/C(=C\c2ccc(-c3cccc(C(=O)OC)c3)o2)SC1=Nc1ccc(C(=O)O)cc1 | 4.2% (inactive)
35 | Cc1nc2scc(C)n2c(=O)c1S(=O)(=O)Nc1ccc(N2CCOCC2)cc1 | 14.2% (inactive)
36 | O=C(NC1=C(NC2CCS(=O)(=O)C2)C(=O)c2ccccc2C1=O)c1ccccc1 (stereo not drawn) | 73.2% (active)
37 | O=C1Nc2ccccc2S/C1=C\C(=O)N1CCCC1 | -4% (inactive)
38 | COc1ccc(-c2nsc3c(N4CCCCC4)ncnc23)cc1 | -13.3% (inactive)
39 | Cc1cccc(C(=O)c2cn[nH]c2-c2ccccc2O)c1 | -3.8% (inactive)
40 | O=C(c1ccccc1)N1CCN(CCc2ccccn2)CC1 | -11.9% (inactive)
41 | CCOc1ccccc1-n1c(SCC(=O)N2CCOCC2)nc2ccccc2c1=O | 24.9% (inactive)
42 | Cc1ccc(NC(=O)CSc2ccc3c(c2)OCCO3)c(O)c1 | 54.3% (active)

Row | Structure (SMILES) | inhibition
43 | COc1ccc(CN(Cc2nc3ccccc3c(=O)[nH]2)C(=O)c2ccco2)cc1 | 6.4% (inactive)
44 | O=C(Nc1ccccc1)c1cccc(N2C(=O)C3C4C=CC(C5CC45)C3C2=O)c1 (stereo not drawn) | 31.7% (inactive)
45 | CC(C)c1ccc(C(C)NCCS(=O)(=O)c2ccc(Cl)cc2)cc1 (stereo not drawn) | 14.9% (inactive)
46 | Cc1ccc(NC(=O)c2cc(C)nc3ccccc23)c(C)c1 | 1.4% (inactive)
47 | COc1cc(C(=O)NCc2ccc(-c3nc4ccccc4s3)cc2)cc(OC)c1OC | -72.3% (inactive)
48 | Cc1sc2ncnc(N3CCN(Cc4ccccc4)CC3)c2c1-c1ccccc1 | -9.7% (inactive)
49 | COc1cc(SC)ccc1C(=O)Nc1nc(C)cs1 | 72.2% (active)
50 | Clc1ccc(/C=C/c2nc(Cl)c(-c3ccc(Cl)cc3)c(Cl)n2)cc1 | 15.1% (inactive)
51 | C=CCc1cccc(/C=N/NC(=O)CNc2ccccc2)c1O | 17.2% (inactive)
52 | COc1ccc(Cc2nc3ccc(C(=O)NCCn4cccn4)cc3o2)cc1 | -0.5% (inactive)
53 | Fc1ccc2nc(Nc3nc4c(F)cc(F)cc4s3)sc2c1 | -36.7% (inactive)
54 | COc1cccc(OCCn2c(C)c(/C=N/n3cnnc3)c3ccccc32)c1 | 10.9% (inactive)
55 | Cc1cc(-n2c(C)cc(C(=O)CSc3nc4ccccc4c(=O)n3Cc3ccco3)c2C)no1 | 18.1% (inactive)
56 | COC(=O)c1ccc(OCC2c3cc(OC)c(OC)cc3CCN2C(C)=O)cc1 (stereo not drawn) | 6.9% (inactive)
57 | OCCNc1nc(C2CC2)nc2c1nnn2Cc1ccccc1Cl | 3.7% (inactive)
58 | CCC(CC)c1nnc(NC(=O)C2CC(=O)N(C3CCCC3)C2)s1 (stereo not drawn) | 8% (inactive)
59 | CCC/C(=N\NC(=O)CNC(=O)/C=C/c1ccco1)c1ccccc1 | 6.6% (inactive)
60 | Nc1c(NCc2ccccc2F)c(=O)[nH]c(=O)n1Cc1ccccc1 | -4.5% (inactive)
61 | Cc1cc(N2CCN(c3nc(-c4ccccc4)cs3)CC2)c2ccccc2n1 | 26.2% (inactive)
62 | O=C(COC(=O)CCC(=O)c1cccs1)Nc1ccc(Cl)cn1 | -14% (inactive)
63 | Cc1ccc(S(=O)(=O)Nc2ccccc2C(N)=O)cc1 | 0.2% (inactive)
